In ChEMBL document CHEMBL3988442, “University of Dundee, Small-Polar-MMV Screening Library” (2021):

Tested on: Trypanosoma cruzi
Assay: Trypanosoma cruzi phosphomannomutase and mannose-1-phosphate guanylyltransferase assay
Type: functional
Set-up: scale not given: direction of the effect not stated beside the values
Conditions: 10 µM

SMILES	Percent Effect
CC(C)COC(C)C(=O)NCc1ccc(OC(C)C)nc1 (stereo not given)	2.84%
CCc1n[nH]c(C2CN(CCc3cccs3)CCO2)n1 (stereo not given)	3.38%
CC(=O)N1CCCC(c2ccc(Nc3nc(C)cc(C)n3)cn2)C1 (stereo not given)	-1.18%
CN(CC1(O)CCCN(CCC2CCCCC2)C1=O)C1CCOCC1 (stereo not given)	7.5%
Cc1noc(C2CCC3(CCN(C(=O)c4c(C)noc4C)CC3)O2)n1 (stereo not given)	7.53%
COc1ncccc1NC(=O)N1CCC(CNC(C)=O)CC1	3.02%
CN1CCN(CCCNC(=O)c2cc(Cl)c3c(c2)OCO3)CC1	3.6%
O=C(NS(=O)(=O)c1ccc2c(c1)OCCO2)c1ccc(Br)cc1F	-2.36%
CCN1CCC(CNC(=O)C2(c3cccc(C)c3)CC2)C1 (stereo not given)	-7.69%
CC(C)N(C)Cc1cnc2n1CCN(CCc1ccccc1)C2	0.586%
CNc1nc2c(c(C(=O)N3CCCC3)n1)CN(Cc1nccn1C)CC2	2.38%
Cc1ccc(-n2nnc(CC(=O)N3CCSCC3)c2C)cc1	3.83%
Cc1nc(CN2CCCC(N(C)Cc3nnsc3Cl)C2)no1 (stereo not given)	6.76%
Cc1nc(-c2ccccc2)sc1C(=O)NCCNc1ncccn1	-7.94%
Cc1cc(=O)n(CC(=O)NCCC(C)C)c(-c2cccc(Cl)c2)n1	2.85%
CCn1ccnc1CN(C)C1CCCN(CCc2ccccc2)C1 (stereo not given)	-3.64%
CCN1CCN(c2ncc(-c3cc(C)no3)c(-c3ccoc3C)n2)CC1	1.98%
COc1ccccc1CC(=O)N1CCC(NCc2c[nH]nc2C)CC1	-1.02%
CN(Cc1cccc(F)c1)C1CCN(CCc2ccccn2)CC1	-0.65%
CC(C)c1nc2n(n1)CC(NCc1nc(-c3cccnc3)no1)CC2 (stereo not given)	5.78%

SMILES	Percent Effect
CCc1noc(C(C)N2CCN(Cc3nc(C)c(C)o3)CC2)n1 (stereo not given)	-6.39%
CCn1cnnc1C1CCN(C(=O)c2cnc3ccccc3n2)CC1	5.75%
CN(CC(=O)NCc1ccccn1)CC1CCCN1c1cccnn1 (stereo not given)	-2.15%
CC(C)(NCC(=O)NCCC#N)c1ccc2c(c1)OCCO2	3.49%
Cc1ccc(NC2CCN(C(=O)c3cccc(F)c3F)CC2)nn1	0.308%
Clc1ccccc1C1(c2ccnc(-c3ncccn3)n2)CCNCC1	-3.64%
O=C1CC(c2ccncc2)c2c(c(C(=O)O)cn2-c2ccc(F)cc2)N1 (stereo not given)	-3.14%
O=C(NCCC(=O)N1CCCc2ccccc21)c1c(O)cc(F)cc1F	6.95%
CNC(=O)N1C[C@H]2CC[C@@]3(N=C(c4ccccc4)NC3=O)[C@H]2C1	9.73%
Cc1cc(CN(C)C2CCCN(Cc3noc(C4CC4)n3)C2)no1 (stereo not given)	-9.62%
C=C1c2ccccc2C(=O)N1CCC(=O)N1CCNC(=O)C1	-2.07%
CCOC(=O)CCNC(=O)N1CCN(c2nc3ccccc3n2C)CC1	-5.42%
CNc1cc(N2CCCC2CNCc2c[nH]nc2C(C)(C)C)ncn1 (stereo not given)	-4.88%
COCC1c2c(cnn2CC2CC2)CCN1Cc1nccs1 (stereo not given)	-4.05%
CCc1nnc2n1CCN(C(=O)c1csc(-c3cnn(C)c3)n1)C2	4.96%
Cn1ncc2c1CCCC2NCc1cc(Br)cs1 (stereo not given)	3.82%
CCC(C)c1noc(C2CCN(C(=O)c3cccs3)CC2)n1 (stereo not given)	-2.65%
CCn1cnnc1CNC(=O)NC(C)C(C)C (stereo not given)	-4.68%
O=C(CC1CCCC1)N1CCCC(c2n[nH]c3nccnc23)C1 (stereo not given)	-2.17%
Fc1ccc2[nH]c(C3CCCN3CCc3ccccn3)nc2c1 (stereo not given)	1.98%
